Results taken from PubChem BioAssay AID1861 (The Scripps Research Institute Molecular Screening Center, 2009).
Screen size: about 290,000 compounds; about 3,100 (1.1%) were called active. For the sample, actives were picked, then their nearest neighbours and some compounds at random. Values without a mark were called inactive. No stated cut-off is given here; in the data, active means inhibition above about 16% (passing the limit was not always enough); inactive means the rest.

Target: Neuropeptides B/W receptor type 1 (Homo sapiens) (UniProt P48145)
Sequence (P48145 whole entry, looked up): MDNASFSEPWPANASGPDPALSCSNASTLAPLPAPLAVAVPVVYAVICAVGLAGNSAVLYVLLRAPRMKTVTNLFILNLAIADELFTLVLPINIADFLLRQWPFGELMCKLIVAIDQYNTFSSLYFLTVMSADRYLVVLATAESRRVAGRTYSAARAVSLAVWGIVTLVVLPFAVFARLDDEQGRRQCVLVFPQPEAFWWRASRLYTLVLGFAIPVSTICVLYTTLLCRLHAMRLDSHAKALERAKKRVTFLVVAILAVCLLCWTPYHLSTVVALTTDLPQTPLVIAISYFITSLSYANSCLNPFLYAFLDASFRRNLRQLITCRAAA
Assay: GPR7 receptor antagonists, primary screen, cell-based, fluorescence, single concentration (AID 1861);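 further: cells stimulated with the agonist NPW; 0% = agonist with vehicle and 100% = vehicle without agonist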
Conditions: GPR7-expressing cells, fluorescence antagonist assay; at 4.4 µM; active compounds read high

Compound | inhibition
CC1CCCCN1CC(=O)NCc1ccc2c(c1)OCO2 (centres undefined) | -3.99%
O=C(Cn1cnc2ccccc21)Nc1ccccc1-c1ccccc1 | -5.35%
O=C(COc1ccc([N+](=O)[O-])cc1)Nc1cccc(C(=O)Nc2ccccc2C(=O)O)c1 | -9.29%
Cc1ccccc1NC(=O)CCNS(=O)(=O)c1ccc2[nH]c(=O)oc2c1 | -12.7%
O=C(COc1ccc(Cl)cc1)N1CCN(c2cccc(C(F)(F)F)c2)CC1 | -8.3%
COc1cc(OC)c(-n2c(C)cc(C=O)c2C)cc1Cl | -3.29%
CN1CCN(CCNC(=O)Nc2ccc([N+](=O)[O-])cc2)CC1 | 1.21%
CCCCNC(=O)CSc1nc2ccc(NC(=O)CSc3nnc(N)s3)cc2s1 | -5.46%
CC1CN(C(=O)CCC(=O)NCc2cccnc2)c2ccccc2O1 (centres undefined) | 6.78%
O=C(NCc1ccccc1Cl)C1CCN(S(=O)(=O)c2cccc3nonc23)CC1 | -5.03%
CCc1cccc(C)c1NS(=O)(=O)c1c(C)nc2sccn2c1=O | -6.98%
CCN(CC)Cc1c(C(=O)N/N=C/c2cccc(OCc3ccc(F)cc3)c2)nnn1-c1nonc1N | 6.35%
O=C(c1ccco1)N1CCN(Cc2cccc(C(F)(F)F)c2)CC1 | -13.2%
O=C(Nc1nc(-c2ccncc2)cs1)C1COc2ccccc2O1 (centres undefined) | -9.64%
CCN1CCN(c2c(Cl)cccc2NC(=O)c2ccc(Br)o2)CC1 | 23.7% (active)
Cc1ccc(SCc2c(C(=O)N/N=C/c3cccnc3)nnn2-c2nonc2N)cc1 | -12%
COc1cc(C(=O)NCc2cc3cc(Cl)ccc3n2C)cc(OC)c1OC | -5.99%
CCc1ccc(N(C(=O)c2csnn2)C(C(=O)NC2CCCCC2)c2cccnc2)cc1 (centres undefined) | 16.5%
Cc1ccc(C)c(C(=O)N2CCC(n3nccc3NC(=O)C3CC3)CC2)c1 | -10.3%
O=C(CSc1nc2cccnc2n1Cc1ccccc1)N1CCc2ccccc21 | -12%
CCSc1nsc(NC(=O)Nc2ccccc2OC)n1 | 0.35%
CCCCCCCCCCOC(=O)Cn1c(COc2cccc(OC)c2)[n+](C)c2ccccc21 | 65% (active)
O=C(NCCCN1CCOCC1)c1cc(-c2ccccc2F)no1 | -6.4%
Cc1ccc(S(=O)(=O)NCC2CCC(C(=O)N3CCOCC3)CC2)cc1 (centres undefined) | -4.78%

Compound | inhibition
Cc1cc(N/N=C\c2ccc(Br)cc2)nc(-n2nc(C)cc2C)n1 | -2.3%
O=C(C[n+]1ccccc1)N/N=C/c1ccc(O)cc1 | -1.15%
CCCCN(CC)C(=O)c1ccc2c(c1)OCO2 | 11.2%
COCCN(Cc1cc2cc3c(cc2nc1Cl)OCO3)C(=O)c1cccc(C)c1 | 21.6% (active)
O=C(CN1C(=O)NC2(CCCC2)C1=O)Nc1ccc(F)c(F)c1F | 11.1%
O=C(Nc1cccc(Br)c1)c1ccc2snnc2c1 | 6.67%
Fc1ccc2[nH]c3c(N4CCSCC4)ncnc3c2c1 | -5.82%
Clc1ccc(-c2cc(-c3ccccn3)on2)c(Cl)c1 | -1.76%
CCc1ccc(NC(=O)CN2C(=O)COc3ccc(S(=O)(=O)N4CCCC4)cc32)cc1 | -5.64%
CC(CCc1ccccc1)NC(=O)COC(=O)c1ccc(F)cc1 (centres undefined) | -18.2%
O=[N+]([O-])c1ccccc1S(=O)(=O)Nc1cccc2cccnc12 | -12.1%
O=C(Nc1cccc(Cl)c1)c1cc([N+](=O)[O-])ccc1N1CCN(CCO)CC1 | 6.31%
CCSc1nsc(NC(=O)Nc2cccc(C(C)=O)c2)n1 | 37.1% (active)
COc1ccc(OC)c(C(c2nnnn2C(C)(C)C)N2CCc3ccccc3C2)c1 (centres undefined) | 24% (active)
COc1cc(OC)c(OC)cc1/C=N/Nc1ncnc2c1[nH]c1ccc(C)cc12 | -19.8%
CCn1c(COc2ccccc2)nnc1SCC(=O)NCc1ccco1 | 3.08%
O=C(Nc1c2c(nn1-c1ccccc1)CS(=O)(=O)C2)C1CCCC1 | 4.15%
CN(C)CCNC(CC(=O)Nc1ccc(Cl)c(Cl)c1)C(=O)O (centres undefined) | -6.94%
O=C1OC(OC(=O)c2ccccc2Br)C(N2CCOCC2)=C1Cl (centres undefined) | -8.99%
COc1ccccc1CNC(=O)c1ccc(N(C)S(=O)(=O)c2ccc(C)cc2)cc1 | -3.56%
CCc1ccccc1NC(=O)c1ccc2snnc2c1 | 4.67%
COc1cc(OC)cc(C(=O)Nc2ccc(S(=O)(=O)Nc3cc(C)on3)cc2)c1 | -3.8%
CC(=O)Nc1ccc(S(=O)(=O)NCC2CCC(C(=O)NCCc3ccccc3)CC2)cc1 (centres undefined) | -13.4%
COc1ccc(CS(=O)/C(Cl)=C(/Cl)C(=O)Nc2ccc(OC)nc2)cc1 (centres undefined) | 24.2% (active)

Compound | inhibition
Cc1ccc(S(=O)(=O)CC(=O)Nc2c(C)n(C)n(-c3ccccc3)c2=O)cc1 | 1.37%
c1ccc2c(c1)CCc1snnc1-2 | -15.5%
Cc1ccc(NC(=O)CN2CCC3(O)CCCCC3C2c2ccc3c(c2)OCO3)c(C)c1 (centres undefined) | 21.5% (active)
Cc1cc(S(=O)(=O)c2cc3ccc(O)c(C)c3oc2=O)ccc1F | -15%
CCCC(=O)N1CCc2[nH]c3ccccc3c2C1 | 1.42%
CCC1CCCCN1C(=S)Nc1ccc(S(=O)(=O)Nc2ncccn2)cc1 (centres undefined) | -0.2%
CCc1ccc(N2CC(C(=O)N3CCCCCC3)CC2=O)cc1 (centres undefined) | -4.17%
COc1cccc(CNc2nc(C(F)(F)F)nc3ccccc23)c1 | -8.14%
CC(=O)c1cccc(NC(=O)c2ccncc2)c1 | -7.93%
Cc1ccc2nc(Nc3ccccc3)cc(C)c2c1 | -2.1%
O=C(Cc1ccccn1)c1ccc(O)cc1O | 1.18%
Cc1cccc(OCC(=O)NC(=S)Nc2ccccc2N2CCOCC2)c1 | -14.9%
COc1ccc2oc(=N)c(C(=O)Nc3ccc(Br)cc3)cc2c1 | -2.95%
CN(C)CCOCCOc1ccc(Cl)c2ccccc12 | 14.1%
Brc1c(CSc2nncc3ccccc23)nc2ccccn12 | -2.42%
O=C(NCc1ccco1)/C(=C/c1ccco1)NC(=O)c1ccccc1 | -4.86%
COc1ccccc1CC(=O)NCCc1c[nH]c2ccccc12 | -0.98%
COc1ccc(NC(=S)N2CCc3cc(OC)c(OC)cc3C2)cc1 | 2.63%
CCOC(=O)C1CSC(CC(=O)Nc2ccc(OCC)cc2)C(=O)N1 (centres undefined) | 31.6% (active)
O=C(CC1C(=O)NCCN1CC(c1ccccc1)c1ccccc1)NCC1CCOCC1 (centres undefined) | -12.4%
O=C(CN1C(=O)/C(=C/c2ccccc2F)Sc2ccccc21)NCc1cccnc1 | 40.7% (active)
O=C(CCCN1CCc2[nH]c3ccc(F)cc3c2C1)c1ccc(F)cc1 | 33.9% (active)
COc1ccc(CNC(=O)COc2cccnc2[N+](=O)[O-])cc1 | 5.06%
CCC1C(=O)NCCN1C(=O)c1ccc2nc(Cc3ccc(OC)cc3)oc2c1 (centres undefined) | 10.3%

Compound | inhibition
CCN(CC)CCN(C(=O)c1ccc(S(=O)(=O)N2CCOCC2)cc1)c1nc2cc3c(cc2s1)OCCO3 | -11.1%
Cc1ccc(C(=O)NC(=S)Nc2ccccc2C)cc1 | -4.66%
COc1cc(C2NC(=O)NC(c3ccccc3)=C2C(C)=O)c(Br)cc1OCC(N)=O (centres undefined) | -18.1%
CCCCN(CCCC)CC(O)Cn1c2ccccc2c(=O)c2ccccc21 (centres undefined) | 4.5%
COc1ccc(-c2nc3c(s2)CCc2onc(-c4ccc(OC)cc4)c2-3)cc1 | -14.6%
COC(=O)c1ccc(N2CCOCC2)c(NC(=O)c2ccc3c(c2)OCCO3)c1 | -10.5%
O=[N+]([O-])/C=C/c1ccc2c(ccn2Cc2ccccc2)c1 | 50.9% (active)
CN(Cc1ccccc1)C(=O)c1ccc(NC2=NC3CS(=O)(=O)CC3S2)cc1 (centres undefined) | -12.5%
O=C(CC(=O)Nc1ccc(Cl)c(Cl)c1)N/N=C/c1ccc(O)cc1 | 24.6% (active)
CCOC(=O)C1Sc2[nH]c(=O)sc2C(c2ccc(Cl)cc2)C1C(=O)OCC (centres undefined) | -3.9%
O=C(Nc1cccc(Cl)c1Cl)c1ccccc1NC(=O)C1CC=CCC1C(=O)O (centres undefined) | 1.26%
O=C(OCN1C(=O)c2ccccc2C1=O)/C(=C\c1ccco1)NC(=O)c1ccccc1 | 19% (active)
Cc1c(CCO)c(=O)n(-c2ccccc2)n1S(=O)(=O)c1ccc(F)cc1 | 33% (active)
CCOC(=O)C1CCN(C(=O)CN2C(=O)c3cccnc3Oc3ccc(C)cc32)CC1 | -8.59%
Cc1ccc(OCC(=O)NC(C)c2ccccc2)cc1C (centres undefined) | 5.96%
Cc1ccc(S(=O)(=O)N(CC(O)CN2CCCCC2)c2cccc([N+](=O)[O-])c2)cc1 (centres undefined) | -4.51%
CN(Cc1c(F)cccc1Cl)S(=O)(=O)c1cccs1 | -1.36%
CN(c1ccccc1)S(=O)(=O)c1ccc(C(=O)NCCc2ccccc2)cc1 | 23.9% (active)
CC(=O)Nc1ccc(Oc2ccc3c(c2)C(=O)NC3=O)cc1 | 7.14%
Cc1ccc(NC2=C(Cl)C(=O)OC2OC(=O)c2ccccc2C)cc1 (centres undefined) | 36.4% (active)
COc1ccc(Nc2cc(C)nc(-n3nc(C)cc3C)n2)cc1 | 20.7% (active)
CCn1c(C)cc(=O)cc1-c1ccc(Cl)cc1 | 12.6%
